# Assay results: PubChem BioAssay
# Several values for one entry are separate records, joined by “and”; a condition that tells them apart may be missing. Identical values can stand only once. Activity calls are given as the source filed them.
# Key:
# Albumin (Bos taurus) = Albumin (Bos taurus) (UniProt P02769); assay: bovine serum albumin binders on microarray, profiling panel, artefact control for SMM control protein annotation, biochemical, small-molecule microarray, Alexa647 label, 635/667 nm fluorescence (AID 1118); conditions: BSA-A647 binding, fluorescence 635 nm, higher = more signal;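 further: score merges 667 nm emission intensity and signal-to-noise per printed compound spot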
# [1] = small-molecule microarray binders of probe aXIP, primary screen, biochemical, NeuroSMM set, 635/667 nm fluorescence (AID 1119); conditions: higher = more signal, called active from +8 up or from −8 down;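 further: probe is the protein aXip251-270 applied at 1 µg/mL to compound-printed slides; binding of probe to printed compounds measured as 667 nm fluorescence plus signal to noise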
# [2] = small-molecule binders of probe aNOTCH3, primary screen, biochemical, small-molecule microarray, 635/667 nm fluorescence (AID 1120); conditions: higher = more signal;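 further: probe is a biotin-tagged antibody raised against NOTCH3 rather than NOTCH3 protein; score merges spot fluorescence near 667 nm with spot signal to noise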
# [3] = small-molecule binders of probe aNOTCH2, primary screen, biochemical, small-molecule microarray, 635/667 nm fluorescence (AID 1121); conditions: higher = more signal;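 further: score merges feature fluorescence read at 667 nm with its signal to noise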
# [4] = biological target: Carbonic anhydrase 2 (Homo sapiens) (UniProt P00918); assay: CAII small-molecule binders, profiling panel, biochemical, small-molecule microarray, Alexa647-labelled CAII (AID 1122); conditions: CAII-A647 binding fluorescence, higher = more signal
# [5] = COS7 lysate on small-molecule microarray, probe aHis, 635 nm (AID 1123); conditions: COS7 cell lysate, fluorescence, higher = more signal;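 further: z-score combines 667nm fluorescence intensity with signal-to-noise per printed compound spot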
# [6] = compound binding in COS7 lysate, probe aLAP1, primary screen, cell lysate, small-molecule microarray (AID 1124); conditions: probe aLAP1, fluorescence, higher = more signal;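 further: lysate comes from COS7 cells expressing LAP1 and is applied at 0.3 µg/mL; score merges spot fluorescence near 667 nm with signal-to-noise over triplicate slides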
# Sam68 (KHDRBS1) = assay: Sam68 small-molecule binders, primary screen, biochemical, small-molecule microarray, 635 nm fluorescence (AID 1125); conditions: small-molecule microarray binding, higher = more signal;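 further: score merges 667 nm channel intensity with signal to noise over triplicate slides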
# [7] = test system: Chordin-like protein 2 (CHRDL2); assay: CHRDL2 small-molecule binders, primary screen, biochemical, small-molecule microarray, 635 nm fluorescence (AID 1126); conditions: small-molecule microarray binding, fluorescence 635 nm; higher = more signal;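 further: printed compound slides probed with Chrdl2 protein at 4 µg/mL for 1 h at 4 C; score merges 667 nm emission intensity with signal to noise over three replicate slides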
# [8] = biological target: Concanavalin-A (Canavalia ensiformis) (UniProt P02866); assay: ConA small-molecule binders, primary screen, artefact control for SMM control protein annotation, biochemical, small-molecule microarray, Alexa647 label, 635 nm (AID 1127); conditions: ConA-A647 binding fluorescence, higher = more signal;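 further: z combines 667 nm emission intensity with signal-to-noise across three replicate slides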
# Concanavalin-A (Canavalia ensiformis), sequence (P02866 whole entry, looked up): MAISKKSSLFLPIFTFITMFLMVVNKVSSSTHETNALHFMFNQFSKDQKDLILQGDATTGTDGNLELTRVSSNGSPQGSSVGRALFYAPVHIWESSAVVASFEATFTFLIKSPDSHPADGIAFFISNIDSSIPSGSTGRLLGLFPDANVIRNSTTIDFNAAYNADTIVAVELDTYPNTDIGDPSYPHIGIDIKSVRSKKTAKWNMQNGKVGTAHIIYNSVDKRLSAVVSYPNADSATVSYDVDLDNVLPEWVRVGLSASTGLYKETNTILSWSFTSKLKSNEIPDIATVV
# Albumin (Bos taurus), sequence (P02769 whole entry, looked up): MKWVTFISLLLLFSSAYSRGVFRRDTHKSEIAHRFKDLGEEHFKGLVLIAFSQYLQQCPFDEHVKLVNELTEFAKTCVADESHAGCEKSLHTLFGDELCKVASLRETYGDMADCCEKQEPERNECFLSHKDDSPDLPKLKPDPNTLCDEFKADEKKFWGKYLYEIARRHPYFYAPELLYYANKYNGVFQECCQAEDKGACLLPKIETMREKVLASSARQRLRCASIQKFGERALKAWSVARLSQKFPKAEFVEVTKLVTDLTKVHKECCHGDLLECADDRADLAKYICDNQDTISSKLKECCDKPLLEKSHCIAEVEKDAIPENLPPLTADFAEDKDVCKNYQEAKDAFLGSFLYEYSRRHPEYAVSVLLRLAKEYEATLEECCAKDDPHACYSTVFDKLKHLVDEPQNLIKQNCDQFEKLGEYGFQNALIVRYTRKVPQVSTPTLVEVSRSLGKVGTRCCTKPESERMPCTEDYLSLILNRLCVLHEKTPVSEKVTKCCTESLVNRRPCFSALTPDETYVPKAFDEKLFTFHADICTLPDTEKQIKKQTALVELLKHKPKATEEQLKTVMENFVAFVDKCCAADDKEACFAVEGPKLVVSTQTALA
SMILES,composite z-score (Albumin (Bos taurus)),composite Z-score [1],composite z-score [2],composite z-score [3],composite z-score [4],composite z-score [5],composite z-score [6],composite z-score (Sam68 (KHDRBS1)),composite z-score [7],composite z-score [8]
CCN1C(=O)[C@H]2[C@H]3[C@H](O)[C@H](O)CC(=NNC(=O)OCc4ccc(OC)cc4)[C@H]3CC[C@H]2C1=O,0.878,-0.388 (inactive),0.0979,-0.0903,-0.121,0.0203,0.5,-0.0112,0.737,0.364
CCOC(=O)C[C@H]1[C@H](OC(=O)c2ccccc2-c2ccccc2)[C@@H](NC(=O)Cc2ccc(OC)cc2)c2cc(OCCCO)ccc2N1C(=O)c1ccc2ccccc2n1,0.0759 and 0.46,-0.252 (inactive) and -0.128 (inactive),-0.0347 and -0.0608,-0.14 and 0.0777,-0.156 and 0.0959,0.411 and 1.57,-0.264 and 0.286,-0.636 and 0.641,-0.0194 and -0.181,0.0022 and 0.662
C[N+](C)(C)CCCCNC(=O)[C@@H]1C[C@@H]2C(=O)N[C@@H](CCCC[N+](C)(C)C)C(=O)N2[C@@H]1c1cccc(OCCO)c1,-0.916 and -0.121,0.104 (inactive) and 2 (inactive),0.197 and 0.129,-0.0066 and -0.0861,0.389 and 0.799,1.19 and 2.25,0.0458 and 1.65,1.31 and 0.767,1.56 and 1.47,1.13 and 0.657
C[C@@]1([C@@H](NC(=O)Cc2ccccc2)c2ccc(-c3ccccc3)cc2)C[C@H]1C1CCCCC1,0.895 and 0.715 and 0.978,1.18 (inactive) and 0.111 (inactive) and 0.428 (inactive),0.767 and 1.49 and -0.137,0.24 and 0.797 and -0.324,0.426 and 0.62 and 0.464,0.0877 and 1.59 and 2.69,0.566 and 1.22 and 0.475,0.158 and 0.69 and 1.33,0.261 and -0.0345 and -0.954,0.956 and 0.166 and 1.12
COC(=O)C1=C(C)N(Cc2ccccc2)C2=C(C(=O)c3ccccc3)[C@H](c3ccccc3)[C@@](O)(C(=O)OC)C(=O)N2[C@@H]1c1ccccc1,0.388 and 0.0897,-0.174 (inactive) and -0.441 (inactive),0.177 and -0.0265,0.0929 and -0.171,0.0303 and -0.0063,-0.224 and 0.306,0.0568 and 0.016,0.928 and 0.821,0.275 and 0.455,0.914 and 0.37
CO[C@@H]1COC(=O)CC=C[C@H](C)[C@@H](NS(=O)(=O)c2ccc(C)cc2)COC(=O)CC=C[C@@H]1C,0.451 and -0.303,-0.288 (inactive) and 0.209 (inactive),0.127 and 0.0876,-0.0995 and -0.175,0.0088 and -0.407,0.199 and -1.12,0.0136 and -0.0513,0.762 and 0.68,0.685 and 1.25,-0.0145 and -0.207
Cc1cc2c(nc1C)CCCN2CC(C)ON=C[C@@H](C)[C@H](OCc1ccccc1)C(C)C (stereo not given in full),-0.69,0.339 (inactive),0.0642,-0.0596,-0.345,0.0869,-0.442,-1.3,0.173,-0.804
C=CCN(Cc1ccccc1)C(=O)C1N(c2c(Cl)cccc2CO)C(=O)C2C(C(=O)O)C3C=CC21O3 (stereo not given),-1.52 and -0.682,-0.874 (inactive) and -0.317 (inactive),-0.425 and -0.352,-0.168 and -0.261,-0.774 and 0.32,-0.908 and -0.629,-0.628 and -0.742,-1.89 and -1.02,-3.43 and -1.44,-1.31 and -1.79
CCN1C(=O)[C@H]2[C@H]3[C@H](O)[C@H](O)CC(=NOC[C@@H](O)COCc4ccco4)[C@@H]3CC[C@H]2C1=O,-0.423 and 0.677,-1.03 (inactive) and -0.471 (inactive),-0.161 and -0.0026,-0.17 and -0.234,-0.473 and 0.753,-0.945 and 0.351,-0.0847 and -0.0256,-0.368 and 0.0907,1.54 and 0.0802,-0.716 and 0.422
CC(CO)N1C(=O)[C@@H]2C3C(=O)OCCC=C[C@H]3OC23C=CCN(Cn2nnc4ccccc42)C(=O)[C@@H]13 (stereo not given in full),-0.169 and 0.923,0.318 (inactive) and 0.418 (inactive),-0.374 and -0.15,-0.14 and -0.0191,0.939 and 0.856,0.342 and -0.478,0.102 and 0.397,-0.821 and -0.291,-2.19 and 0.0479,-0.221 and -0.0699
CC(C)=NO[C@@H](C)c1cc(-c2c(C)cc(C)cc2C)no1,0.0075,0.454 (inactive),-0.181,-0.181,-0.223,-0.177,0.214,-0.228,0.227,0.154
C#CCN1C(/C=C/c2ccccc2)C(=O)OC[C@H]1c1ccccc1 (stereo not given in full),-0.147 and 0.723,-0.0965 (inactive) and 0.733 (inactive),-0.0766 and 0.228,-0.181 and -0.101,-0.114 and 0.493,0.096 and 0.45,-0.317 and 0.0886,0.224 and 0.889,0.852 and -0.0756,-0.243 and 0.199
CCOC(=O)[C@@H]1CC2O[C@]23C[C@@H]1C(=O)N1CCC[C@@H]1[C@H]3O[Si](C)(C)C(C)(C)C (stereo not given in full),-0.8 and -0.548,0.223 (inactive) and 0.413 (inactive),-0.11 and -0.128,-0.2 and -0.0949,-0.396 and 0.106,-0.645 and 0.205,-0.452 and 0.103,-1.37 and -0.191,0.1 and -0.201,-1.82 and -0.262
C=CCN(C(=O)C(c1cccs1)N(C(=O)/C=C\C(=O)O)c1c(Cl)cccc1CO)C(C)(C)C (stereo not given),-0.693 and -0.455,0.0333 (inactive) and 0.242 (inactive),-0.538 and -0.562,-0.125 and -0.182,0.884 and 0.936,-0.625 and -0.42,-0.766 and -0.131,-1.95 and -0.769,-2.35 and -3.64,-1.12 and -0.782
CCOC(=O)[C@@H]1CC=C2CC1C(=O)N1CCC[C@@H]1[C@H]2O[Si](C)(C)C(C)(C)C (stereo not given in full),-0.657 and -0.964,0.047 (inactive) and -0.365 (inactive),-0.227 and -0.352,-0.147 and -0.202,-0.33 and -0.492,-0.273 and -0.211,-0.687 and -0.442,-1.04 and -1.8,-0.486 and -0.0717,-2.59 and -3.25
C=CCN(CCCC)C(=O)C1N(CCCCCCO)C(=O)C2C(C(=O)O)C3C=CC21O3 (stereo not given),-1.52 and -1.4,0.0063 (inactive) and 0.131 (inactive),-0.555 and -0.323,-0.222 and -0.185,0.913 and 0.938,-0.809 and 0.159,0.861 and 0.0304,-0.243 and -0.577,-1.56 and -3.19,-2.11 and -0.791
